Screens: PubChem, The Scripps Research Institute Molecular Screening Center
Compounds with a hit are over-represented: about 4.1% of the library has one in this group of screens.
DAX1 inh-1: inhibits human nuclear receptor DAX1; HEK293 Gal4-DAX1 luciferase reporter, luminescence; inhibition, % at 6.75 µM; 340,000 compounds, 0.99% hits;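 active = inhibition above the mean over all tested compounds plus 3 SD, cut at about 4.2% in these data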;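 also: 0% = DAX1-transfected cells with DMSO and 100% = empty-vector control cells with DMSO; inhibition shows as a rise in luminescence from relieved DAX1 repression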
Target sequence (P51843 207-470 limits assumed): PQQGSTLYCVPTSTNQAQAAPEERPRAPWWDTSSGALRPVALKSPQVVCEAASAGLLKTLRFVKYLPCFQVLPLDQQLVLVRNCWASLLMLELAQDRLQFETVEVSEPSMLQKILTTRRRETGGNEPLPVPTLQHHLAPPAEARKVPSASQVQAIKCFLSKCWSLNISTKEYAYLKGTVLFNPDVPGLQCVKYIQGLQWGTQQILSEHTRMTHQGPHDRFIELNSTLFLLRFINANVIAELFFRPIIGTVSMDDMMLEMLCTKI
DAX1 inh-2: DAX1 (NR0B1) inhibition, primary screen | 370,000 compounds, 1.1% hits | inhibition, % at 6.8 µM | HEK293T StAR-luciferase reporter, SF-1/DAX-1 repression relief;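 active = inhibition above the mean over all tested compounds plus 3 SD, cut at about 3.6% in these data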;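 also: 0% = DAX-1 cells with DMSO and 100% = cells lacking DAX-1 with DMSO; higher inhibition means more luminescence from relief of DAX-1 repression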
ssDAF-12 act: activates DAF-12 receptor from parasite S. stercoralis; HEK293 ssDAF-12/GRIP1 lit1-tk-luc reporter, luminescence; % of 3 µM dafachronic acid response; activation, % at 6.8 µM; 370,000 compounds, 1% hits; AID 652126;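 active = activation above the mean over all tested compounds plus 3 SD, cut at about 0.9% in these data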;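 also: 0% = DMSO-only wells and 100% = 3 µM delta7-dafachronic acid wells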
hcDAF12 agonist: activates DAF-12 receptor from parasite H. contortus. AID 652067. activation, % at 6.8 µM. HEK293 hcDAF-12 lit1-tk-luc reporter, luminescence; 0% DMSO, 100% Δ7-dafachronic acid. 370,000 compounds, 1.4% hits;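 active = activation above the mean of all tested compounds plus 3 SD, cut at about 5.5% in these data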;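 also: 100% = response to 3 µM Δ7-dafachronic acid high control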
hgDAF-12 ag: agonists of H. glycines DAF-12 nuclear receptor; HEK293 GAL4-hgDAF12 UAS-luciferase reporter, agonist luminescence; normalized to butyrate control; activation, % at 6.8 µM; 370,000 compounds, 1.8% hits;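 active = activation above a cutoff set at the mean of all screened compounds plus 3 SD, cut at about 10% in these data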;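 also: 0% = DMSO wells and 100% = sodium butyrate wells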
An asterisk follows results filed as active; . = no result shown.

SMILES	DAX1 inh-1	DAX1 inh-2	ssDAF-12 act	hcDAF12 agonist	hgDAF-12 ag
O=C(Nc1ccc(Nc2ccccc2)cc1)c1ccccc1F	3	0	-1	0	5
CC(CCN1CCC(C(O)(c2ccccc2)c2ccccc2)CC1)Oc1ccc(F)cc1 (centres undefined)	.	0	0	1	0
Cn1cc(C(=O)Nc2ccc3c(c2)CCC3)cn1	2	2	0	1	8
COc1ccc(C(=O)NN=C2CCCC2)cc1OC	1	0	-1	-1	-1
O=C1C(=Cc2cccc(Cl)c2)CCc2ccccc21	.	1	-1	1	7
Cc1cccc(OCCCN2CCC(C(O)(c3ccccc3)c3ccccc3)CC2)c1	.	0	-2	-1	2
O=C(NC1CCCCC1)c1cc(-c2ccc(O)cc2)on1	0	2	0	4	9
Cc1ccc(-n2c(SCC(=O)c3ccccc3Cl)nnc2-c2cnccn2)cc1	.	2	0	-1	1
N#Cc1c(F)cccc1NCCCn1ccnc1	4.6*	0	-1	0	-2
CCCc1cc(C(=O)NCc2cccnc2)no1	1	0	-1	5.8*	3
Cc1nn(-c2ccccc2)nc1C(=O)Nc1ccccc1C(=O)NCC1CC1	.	0	-1	-2	-2
Cc1nc(-c2ccc(C(=O)Nc3cccc(Br)c3)cc2)cs1	-3	0	-1	2	11*
O=c1c(-c2ccccc2)c[nH]n1-c1cccc([N+](=O)[O-])c1	8.3*	2	-1	1	3
CSc1nc(N)nc2c1ncn2CC(=O)NCc1ccccc1	-1	-1	0.9*	0	-2
CCn1cc(Br)c(C(=O)Nc2nccs2)n1	0	0	0	6.0*	11*
Cc1cc(NC(=O)CSc2nc(C(C)C)nc3sc4c(c23)CCCC4)no1	0	1	1.3*	0	2
O=C(C#Cc1ccccc1)Nc1ccccc1F	2	0	-1	0	11*
C=CCCC1CN(CC=C)S(=O)(=O)c2c(F)cccc2O1 (centres undefined)	.	0	-1	0	-3
O=C(NCCC1=CCCCC1)c1ccc(CN2CCOCC2)cc1	3	2	0.9*	5	7
N#Cc1ccccc1OCC(=O)NC1CCCCCC1	3	2	0	5	11*
COC(=O)[C@@]12CCCCC3=C1N(CCC3)C(=O)[C@H]2CC(=O)N1CCSCC1	.	-1	1.5*	-1	0
COc1ccc(C(=O)N[C@H](C(=O)NCCCSc2ccccc2)C(C)C)cc1	7.8*	0	-1	-2	2
CCCNC(=O)C1CC(=O)N(c2ccc(OCc3ccc(F)cc3)cc2)C1 (centres undefined)	1	3	0	5.9*	13*
Cc1nc(NC(=O)c2cnccn2)ccc1Br	4.2*	1	0	3	11*
CSCc1ccc(C(=O)N2CCCC(Nc3ccc4c(c3)OCCO4)C2)o1 (centres undefined)	0	0	-1	1	2
SMILES	DAX1 inh-1	DAX1 inh-2	ssDAF-12 act	hcDAF12 agonist	hgDAF-12 ag
CSCC[C@@H](C(=O)O)N1Cc2ccccc2C1=O	0	0	0	6.0*	-3
COc1ccccc1CCn1cnc(-c2ccc(F)cc2)c1C(C)C	.	0	-2	-3	0
CCCCOCC1CN(CCCC)S(=O)(=O)c2c(cccc2Sc2ccc(SC)cc2)O1 (centres undefined)	.	1	-1	-2	-1
COc1ccc(CNC(=O)c2ccc(Cl)c(NC3=NC4CS(=O)(=O)CC4S3)c2)cc1 (centres undefined)	-1	-1	-1	-1	11*
Cc1nnsc1-c1c(C(=O)N2CCOCC2)c(C)nn1-c1ccccc1	0	0	-1	0	1
Cn1cc(/C=C2\SC(=S)N(NC(=O)c3ccccc3)C2=O)c2ccccc21	0	-1	1.0*	4	1
O=S1(=O)c2ccc(N3CCCC3)cc2Oc2ccccc2CN1Cc1cn(Cc2ccc(Cl)cc2)nn1	.	0	0	0	1
CN(CCc1ccccc1)C(=O)c1cc2ccccn2n1	.	1	0	2	7
C/C(=C\c1ccccc1)C(=O)Nc1ccc(Cl)cn1	1	3	0	5.6*	12*
Cc1ccccc1CNC(=O)Nc1ccc(Cl)cc1	5.5*	0	-1	0	3
Cc1ccnc(NC(=O)CNC(=O)c2ccco2)c1	0	3.8*	0	0	1
COc1ccc2c(c1)CCCN2C(=O)C1CCCN(S(=O)(=O)c2cc(OC)ccc2OC)C1 (centres undefined)	.	-1	-2	-1	-1
CCN(C)C(=O)CNc1nnnn1-c1ccccc1	.	-1	-1	-2	6
Cc1nc2ccc(Br)cn2c1C(=O)N/N=C\c1ccccc1[N+](=O)[O-]	.	0	0	6.2*	10*
O=C(CSc1nnc(-c2cccs2)o1)Nc1cc(Cl)cc(Cl)c1	.	1	-1	0	0
Cc1nn(CC(=O)NCc2ccccc2Cl)c(C)c1[N+](=O)[O-]	0	1	-1	-1	1
Cc1nc2c([nH]c3ccccc32)c(=O)n1N	.	0	1.2*	3	2
O=C(NCc1ccccc1)[C@@H]1CCCN1C(=O)[C@H]1CCCN1C(=O)c1cccc(F)c1	.	1	-1	1	1
Nc1ccc2ccccc2c1N=Nc1ccccc1	1	1	1.3*	4	4
COC(=O)c1scc(C)c1NC(=O)c1ccc(Cl)cc1	-1	.	.	.	.
O=C(O)CCNC(=O)OCC1c2ccccc2-c2ccccc21	1	-1	0	2	1
CC(=O)NCCC1CCN(C(=O)C2CCC(=O)N(C3CCCC3)C2)CC1 (centres undefined)	0	0	1.6*	0	-2
CC(C)(C)OC(=O)/C=C/[C@H](CCCCl)Sc1ccc(C(C)(C)C)cc1	.	-3	-2	-5	0
COc1ncccc1-c1nnn(-c2ccccc2)n1	2	3	1.3*	5.7*	11*
Fc1cccc(CSc2nnc3c(n2)[nH]c2ccccc23)c1	-2	-1	-2	0	-1
Nc1[nH]c(C(=O)c2ccccc2)c(-c2cccc3ccccc23)c1C(=O)NC1CCCCC1	.	0	-1	0	0
CCOC(=O)C1=NN(c2cccc(Cl)c2)C2=NC(C)=C(C(=O)OC)C(c3cccs3)N12 (centres undefined)	5.6*	0	-2	1	2
